High-throughput results: PubChem BioAssay, National Center for Advancing Translational Sciences (NCATS)
Anesthetic bind: qHTS Assay for Identification of Novel General Anesthetics. Potency, µM (highest dose often 77.5 µM), for the others: top-dose activity change, negative = displacement, most hits filed as inhibitors. 350,000 tested, 0.074% active. AID 485281, 2010. Ferritin light chain (Equus caballus), P02791. apoferritin/1-aminoanthracene competitive binding, fluorescence; further: potency means the concentration at half of the fitted maximal effect; on the % scale 0 is the no-effect control and ±100 the full control effect; nearly all actives have a fitted effect of over 20% in size
Target sequence (P02791 2-175 limits assumed): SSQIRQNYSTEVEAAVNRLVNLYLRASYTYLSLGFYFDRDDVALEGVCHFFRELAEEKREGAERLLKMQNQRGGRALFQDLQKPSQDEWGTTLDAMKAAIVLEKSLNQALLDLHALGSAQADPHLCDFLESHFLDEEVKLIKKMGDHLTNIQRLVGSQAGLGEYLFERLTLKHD
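Read-out: endpoint 1-AMA fluorescence, excitation 380 nm and emission 535 nm, after compounds sit 10 min at room temperature with 10 uM horse-spleen apoferritin in 50% saturated 1-AMA/PBS. Values come from four-parameter Hill fits.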
aSyn rescue: qHTS of alpha-syn Inhibitors. Yeast expressing alpha-synuclein, growth rescue, BacTiter-Glo, 24 h. Potency, µM (titrated, usually from 46.1 µM), without a hit: at the highest dose growth rescue (activation), usual class: activators. 370,000 tested, 0.14% active. AID 652106, 2013; further: potency means the concentration at half of the fitted maximal effect; % of control where 0% means no effect; nearly all actives have a fitted effect of over 65% in size
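Readout is rescue of growth in alpha-synuclein-expressing yeast, so inhibitors of toxicity appear as activators. Growth after 24 hr at 30 deg C in galactose medium is quantified by luminescence.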
Mito fusion act: qHTS Assay for Small Molecule Inhibitors of Mitochondrial Division or Activators of Mitochondrial Fusion; S. cerevisiae fusion-defective mutant growth rescue, CellTiterGlo 48 h; Potency, µM (highest dose often 46.1 µM), for inactives: top-dose growth rescue (activation), most hits filed as activators; 320,000 tested, 0.23% active; further: potency means the concentration at half of the fitted maximal effect; % of control where 0% means no effect; nearly all actives have a fitted effect of over 45% in size
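S. cerevisiae fusion-defective temperature-sensitive mutants (e.g. fzo1-1, mgm1-5) grown 48 h at 37C in YPEG (ethanol/glycerol non-fermentable) medium with 23 nl compound per well; growth rescue read as CellTiterGlo luminescence.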
pAkt inh: HTS Assay for Inhibitors of Akt Phophorylation: Primary Screen; Neuro2A IGF-stimulated pAkt S473 HTRF, 20 min; hits give low values; activity change, % for hits at 50 µM; 360,000 tested, 0.32% active; AID 651550, 2012; in the data active means activity change below about -80%; inconclusive means mostly about -51% to -80%; further: on the % scale 0 is the no-effect control and ±100 the full control effect
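Neuro2A cells (4,500/well, DMEM with 0.5% FBS) were treated with compound at a single 50 µM final concentration, stimulated with 6 nM IGF for 20 min at 37 °C, and lysed. Phospho-Akt Ser473 was read by HTRF as 665/615 ratio ×10^4.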
CCT chaperon mod: High-Throughput Screening for Modulators of Cytosolic Chaperonin Activity; activity change, % (no concentration beside the values), hits read low; 360,000 tested, 0.3% active; purified chaperonin ATPase assay, HTRF ADP detection, 30 min; in the data active means activity change below about -30%; further: on the % scale 0 is the no-effect control and ±100 the full control effect
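ATPase activity: ADP formed was measured by HTRF Transcreener (665/615 nm ratio) after 30 min at 37 deg C with 10 uM ATP. Compounds screened at one 76 uM concentration against 40 or 20 nM TRiC in Tris pH 7.4/KCl/MgCl2/DTT buffer.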
TDP-43 yeast inh: qHTS of TDP-43 Inhibitors. TDP-43 expressing yeast growth rescue, BacTiter-Glo, 24 h. 410,000 tested, 1.8% active. Potency, µM (highest dose often 46.1 µM), without a hit: at the highest dose growth rescue (activation), actives largely listed as activators; further: potency means the concentration at half of the fitted maximal effect; % of control where 0% means no effect; nearly all actives have a fitted effect of over 50% in size
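Luminescence from BacTiter-Glo reports growth of TDP-43-expressing yeast after 24 hr at 30 deg C with compound. Cells were raffinose-pregrown to mid-log, then seeded in galactose medium at OD600=0.02.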
* = called active by the depositor; ! = not active in a repeat. Most compounds without a hit are left out; they make up all but 2.5% or so of the library. Unless noted, the call rests on the fitted dose curve; in most records, active means well fitted curve in the direction sought with a large enough effect; inconclusive means small, poorly fitted or top-dose-only effect, or another doubt; inactive means no such curve, though single readings can be large; an effect the other way counts as inactive or inconclusive.

COc1ccc(-n2nc([N+](=O)[O-])c(=NCCc3cccc(C)c3)n2O)cc1 was read as Anesthetic bind -21%, aSyn rescue 5%, Mito fusion act 3%, pAkt inh inactive, CCT chaperon mod -6 and TDP-43 yeast inh 13µM*.
`CC(C)(C)OC(=O)NC(NC(=O)OCC1c2ccccc2-c2ccccc21)C(=O)O` (stereo not drawn) gave Anesthetic bind -4%.
For COc1ccc(NC(=O)CCn2nc(-c3ccccc3OC)c3c(C)cc(C)nc32)cc1 the results were Anesthetic bind -15% and TDP-43 yeast inh 14µM*.
COc1ccc(C(=O)Nc2ccnn2C2CCN(CC3CC=CCC3)CC2)cc1 (stereo not drawn) was read as Anesthetic bind -10%, aSyn rescue -9%, Mito fusion act 1%, pAkt inh inactive, CCT chaperon mod -2 and TDP-43 yeast inh 10%.
Cc1ccc(S(=O)(=O)NC(=O)c2cc(C)n(-c3ccc(N(C)C)cc3)c2C)cc1 was read as Anesthetic bind -5%, aSyn rescue -16%, Mito fusion act -10%, pAkt inh inactive, CCT chaperon mod -1 and TDP-43 yeast inh 35µM*.
Cn1nc(C(=O)N2CCN(c3ccccc3F)CC2)c2c1-c1ccccc1SC2 was read as Anesthetic bind 50% and TDP-43 yeast inh 18µM*.
CCCCCCCCN(CCCCCCCC)c1ccc(/C=C/c2ccnc3ccccc23)cc1 was read as aSyn rescue -1%.
Screening O=C(Cc1ccc(Cl)cc1)NO returned aSyn rescue 2%.
For O=C(NNc1ccccc1)c1ccc(Cl)c(Cl)c1 the results were aSyn rescue inconclusive, pAkt inh inactive, CCT chaperon mod -1 and TDP-43 yeast inh 13µM*.
`CCOC(=O)NCc1ccc(Cl)c(Cl)c1` gave Anesthetic bind -14%, aSyn rescue 8%, Mito fusion act -2%, pAkt inh inactive, CCT chaperon mod 0 and TDP-43 yeast inh 18µM*.
COc1ccc(CCNc2nc(-c3sc(C)nc3C)cs2)cc1OC was read as Anesthetic bind -18%, aSyn rescue 0%, Mito fusion act 3%, pAkt inh inactive, CCT chaperon mod -2 and TDP-43 yeast inh 22µM*.
Screening CC(=O)c1c(C)[nH]c(C(=O)OCc2cccc(C)c2)c1C returned Anesthetic bind -9%, aSyn rescue -16%, Mito fusion act 35µM*, pAkt inh inactive, CCT chaperon mod 0 and TDP-43 yeast inh inconclusive.
For CCN(CC)C(=O)CSc1nc(N)c(C#N)c(-c2cccs2)c1C#N the results were Anesthetic bind 47%, aSyn rescue -6%, Mito fusion act -3%, pAkt inh inactive, CCT chaperon mod -2 and TDP-43 yeast inh 13%.
`CC(OC(=O)/C=C/c1ccco1)C(=O)Nc1cccc([N+](=O)[O-])c1` (stereo not drawn) gave Anesthetic bind -23%, aSyn rescue 0%, Mito fusion act 15%, pAkt inh inactive, CCT chaperon mod -1 and TDP-43 yeast inh 11%.
`COc1cc(C(=O)Nc2ccc(Cl)c(C(F)(F)F)c2)cc(OC)c1OC` gave Anesthetic bind -7%, aSyn rescue inconclusive, Mito fusion act inconclusive, pAkt inh inactive, CCT chaperon mod 0 and TDP-43 yeast inh 18µM*.
For CC(=O)N1CCc2cc(S(=O)(=O)NC(Cc3ccccc3)C(=O)Nc3cccc(C)c3)ccc21 (stereo not drawn) the results were Anesthetic bind -4% and TDP-43 yeast inh 3%.
For COc1ccccc1C(=O)O/N=C1/CCCc2c1ccc(OC)c2[N+](=O)[O-] the results were Anesthetic bind -8%, aSyn rescue 4%, Mito fusion act 1%, pAkt inh inactive, CCT chaperon mod 1 and TDP-43 yeast inh 20%.
Screening O=C1/C(=C/c2ccc(O)c(O)c2)Oc2ccccc21 returned Anesthetic bind -6%.
`CN1C(=O)CC(N2CCN(CC(=O)N3CCCC3)CC2)C1=O` (stereo not drawn) gave Anesthetic bind -6%, aSyn rescue 2%, Mito fusion act -3%, pAkt inh -113%*, CCT chaperon mod -1 and TDP-43 yeast inh 2%.
Cc1cccnc1Nc1nc(-c2ccccc2)cs1 was read as Anesthetic bind 2%, aSyn rescue -42%, Mito fusion act -12%, pAkt inh inactive, CCT chaperon mod -3 and TDP-43 yeast inh 16µM*.
Cc1cccc(OCc2nc(-c3ccccn3)n[nH]2)c1 was read as Anesthetic bind -22%, aSyn rescue inconclusive, Mito fusion act -5%, pAkt inh inactive, CCT chaperon mod 2 and TDP-43 yeast inh inconclusive.
For Cc1ccc2ccc3ccc(C)nc3c2n1 the results were Anesthetic bind -20%, aSyn rescue -20%, Mito fusion act -6%, pAkt inh inactive, CCT chaperon mod -2 and TDP-43 yeast inh 4.5µM*.
`CCOC(=O)c1c(-c2cccc([N+](=O)[O-])c2)csc1N` gave Anesthetic bind -2%, aSyn rescue 3%, Mito fusion act 27%, pAkt inh inactive, CCT chaperon mod -2 and TDP-43 yeast inh 18µM*.
Screening Cc1ccc(-c2nn(CC(=O)Nc3cccc(C(F)(F)F)c3)c(=O)c3ccccc23)cc1 returned Anesthetic bind inconclusive and TDP-43 yeast inh 23%.
CCCCc1nnc(NC(=O)Cc2ccc(OC)c(S(=O)(=O)N3CCOCC3)c2)s1 was read as aSyn rescue 9%, Mito fusion act 2%, pAkt inh inactive, CCT chaperon mod 2 and TDP-43 yeast inh -14%.
O=C(CCCn1c(=O)c2cccn2c2cccnc21)NCCc1ccc(Cl)cc1 was read as Anesthetic bind -3%, aSyn rescue -11%, Mito fusion act 8%, pAkt inh inactive, CCT chaperon mod 0 and TDP-43 yeast inh 22µM*!.
`O=C(c1cn(-c2ccccc2)nc1-c1ccc(F)cc1)N1CCCCC1` gave Anesthetic bind -13%, aSyn rescue -5%, Mito fusion act 16µM*, pAkt inh inactive, CCT chaperon mod -1 and TDP-43 yeast inh 18%.
O=C(C[n+]1ccccc1Cl)c1ccc2c(c1)CCCC2 was read as aSyn rescue 5%.
`CSCCC(=O)Nc1nc(-c2ccccn2)cs1` gave Anesthetic bind -5%, aSyn rescue 2%, Mito fusion act 3%, pAkt inh inactive, CCT chaperon mod -9 and TDP-43 yeast inh 0%.
Screening COc1ccc(Cl)cc1NC(=O)C1CC(c2ccccc2Cl)=NO1 (stereo not drawn) returned aSyn rescue -2%, pAkt inh inactive, CCT chaperon mod 3 and TDP-43 yeast inh 9%.
